According to the supplement of paper PMC8728848:
About 410 targets per protein were measured; listed, in parts, are those with the strongest signals and a random draw of the rest.

Tests used:
Test in all cases: glycan array binding signal (z-score within array); higher = stronger binding
Details in all cases: glycan notation: IUPAC condensed, linker removed
[1] = molecular target: Fuc(a1-2)Gal(b1-3)GalNAc(a1-3)[Fuc(a1-2)]Gal(b1-4)GlcNAc
Outline: (§1)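 Glycan array data came from 3228 arrays in the Consortium for Functional Glycomics database, and only arrays with an available protein sequence were kept. Glycan names were put into IUPAC-condensed notation, and columns mapping to the same glycan were averaged. The binding signal is a within-array Z-score, averaged across arrays of one protein sequence run at different concentrations or buffers and across linkers. A negative Z-score can be read as non-binding.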

[2] = molecular target: Fuc(a1-2)Gal(b1-3)[Fuc(a1-4)]GlcNAc
Outline: as §1

Fuc(a1-2)Gal(b1-4)Glc = molecular target: Fuc(a1-2)Gal(b1-4)Glc
Outline: as §1

[3] = molecular target: Fuc(a1-2)Gal(b1-4)GlcNAc(b1-2)[Fuc(a1-2)Gal(b1-4)GlcNAc(b1-4)]Man(a1-3)[Fuc(a1-2)Gal(b1-4)GlcNAc(b1-2)Man(a1-6)]Man(b1-4)GlcNAc(b1-4)GlcNAc
Outline: as §1

Fuc(a1-2)[Gal(a1-3)]Gal = molecular target: Fuc(a1-2)[Gal(a1-3)]Gal
Outline: as §1

[4] = molecular target: Fuc(a1-2)[Gal(a1-3)]Gal(b1-3)GlcNAc(b1-2)Man(a1-3)[Fuc(a1-2)[Gal(a1-3)]Gal(b1-3)GlcNAc(b1-2)Man(a1-6)]Man(b1-4)GlcNAc(b1-4)GlcNAc
Outline: as §1

[5] = molecular target: Fuc(a1-2)[GalNAc(a1-3)]Gal(b1-4)[Fuc(a1-3)]GlcNAc(b1-3)GalNAc
Outline: as §1

[6] = molecular target: Fuc(a1-2)[GalNAc(a1-4)]Gal(b1-4)GlcNAc
Outline: as §1

[7] = molecular target: Fuc(a1-3)[Gal(b1-4)]GlcNAc(b1-2)Man(a1-3)[Fuc(a1-3)[Gal(b1-4)]GlcNAc(b1-2)Man(a1-6)]Man(b1-4)GlcNAc(b1-4)[Fuc(a1-6)]GlcNAc
Outline: as §1

[8] = molecular target: Fuc(a1-3)[Gal3S(b1-4)]GlcNAc6S
Outline: as §1

Gal(a1-2)Gal = molecular target: Gal(a1-2)Gal
Outline: as §1

Gal(a1-3)Gal(b1-4)Glc = molecular target: Gal(a1-3)Gal(b1-4)Glc
Outline: as §1

[9] = molecular target: Gal(a1-3)Gal(b1-4)GlcNAc(b1-2)Man
Outline: as §1

[10] = molecular target: Gal(a1-3)Gal(b1-4)GlcNAc(b1-2)Man(a1-3)[Gal(a1-3)Gal(b1-4)GlcNAc(b1-2)Man(a1-6)]Man(b1-4)GlcNAc(b1-4)GlcNAc
Outline: as §1

[11] = molecular target: Gal(a1-3)[Gal(a1-4)]Gal(b1-4)GlcNAc
Outline: as §1

[12] = molecular target: Gal(a1-4)Gal(b1-4)GlcNAc(b1-2)Man(a1-3)[Gal(a1-4)Gal(b1-4)GlcNAc(b1-2)Man(a1-6)]Man(b1-4)GlcNAc(b1-4)GlcNAc
Outline: as §1

[13] = molecular target: Gal(b1-3)GalNAc(a1-3)[Fuc(a1-2)]Gal(b1-4)GlcNAc
Outline: as §1

[14] = molecular target: Gal(b1-3)GlcNAc(b1-3)Gal(b1-3)GlcNAc
Outline: as §1

[15] = molecular target: Gal(b1-3)GlcNAc(b1-3)Gal(b1-4)GlcNAc(b1-6)[Gal(b1-3)GlcNAc(b1-3)]Gal(b1-4)Glc
Outline: as §1

[16] = molecular target: Gal(b1-3)GlcNAc(b1-6)Gal(b1-4)GlcNAc
Outline: as §1

[17] = molecular target: Gal(b1-3)[Fuc(a1-4)]GlcNAc
Outline: as §1

[18] = molecular target: Gal(b1-4)GalNAc(a1-3)[Fuc(a1-2)]Gal(b1-4)GlcNAc
Outline: as §1

[19] = molecular target: Gal(b1-4)GlcNAc(b1-2)Man(a1-3)Man(b1-4)GlcNAc(b1-4)GlcNAc
Outline: as §1

[20] = molecular target: Gal(b1-4)GlcNAc(b1-2)Man(a1-3)[GlcNAc(b1-4)][Gal(b1-4)GlcNAc(b1-2)Man(a1-6)]Man(b1-4)GlcNAc(b1-4)GlcNAc
Outline: as §1

[21] = molecular target: Gal(b1-4)GlcNAc(b1-3)Gal(b1-4)GlcNAc(b1-3)Gal(b1-4)GlcNAc(b1-3)Gal(b1-4)GlcNAc(b1-2)Man(a1-3)[Gal(b1-4)GlcNAc(b1-3)Gal(b1-4)GlcNAc(b1-3)Gal(b1-4)GlcNAc(b1-3)Gal(b1-4)GlcNAc(b1-2)Man(a1-6)]Man(b1-4)GlcNAc(b1-4)GlcNAc
Outline: as §1

[22] = molecular target: Gal(b1-4)GlcNAc(b1-3)[Fuc(a1-3)GlcNAc(b1-6)]Gal(b1-4)Glc
Outline: as §1

Gal3S(b1-3)GalNAc = molecular target: Gal3S(b1-3)GalNAc
Outline: as §1

Gal3S(b1-4)Glc = molecular target: Gal3S(b1-4)Glc
Outline: as §1

Gal6S(b1-3)GlcNAc = molecular target: Gal6S(b1-3)GlcNAc
Outline: as §1

Gal6S(b1-3)GlcNAc6S = molecular target: Gal6S(b1-3)GlcNAc6S
Outline: as §1

B1: PX9961KLbvu-535-38-535 (Bacteroides vulgatus) (protein)
chain: DKAYTDAESYTKGLHKIYSVWALSGQDGSSSSDISGLDAGNTALLRCWWTLQEQPTDEMKNAWNDAWCTEVNYMTWTTNKVEPIEGVYQRCMYIVALVNEFLKNIPNAPESIDKESYIAQARFNRAFAYYVLMDMFALPPFITEKNYSIEPAPLSREDLFNWIEAELNEIKPNLPSPRSEYGVADQAVASALLARMYLNAEIYTGKARYTECINACNEVIKAGYQLADNYADLFKADNGENPDTKKEIIYPIIFDGDKTQSWGMAAIIIGARGAEDKDVLLAHSGVDQGWAGFRATSNLVHLFDFQNDEEPKASEIQDKRGIFYDKGRSIDITSSVSGTFETEGWSVFKFSNLNSNGQPGKNTLWVDTDFPMFRLGDIYLMYAEAVARGGEGSKASAVEYINALRKRAYGDDKHNISENWLEENNFRNLLDERGRELYWEGIRRTDLVRFDLLTSGSYTWDFKGGINTGVGVNKRYNVYPIPVTDLTVNGNLQQNEGY
[1]
  glycan array binding signal (z-score): -0.462
[2]
  glycan array binding signal (z-score): -0.042
Fuc(a1-2)Gal(b1-4)Glc
  glycan array binding signal (z-score): -0.031
[3]
  glycan array binding signal (z-score): 2.87
Fuc(a1-2)[Gal(a1-3)]Gal
  glycan array binding signal (z-score): 1.72
[4]
  glycan array binding signal (z-score): 0.16
[5]
  glycan array binding signal (z-score): -0.162
[6]
  glycan array binding signal (z-score): -0.165
[7]
  glycan array binding signal (z-score): -0.392
[8]
  glycan array binding signal (z-score): -0.054
Gal(a1-2)Gal
  glycan array binding signal (z-score): -0.938
Gal(a1-3)Gal(b1-4)Glc
  glycan array binding signal (z-score): -0.366
[9]
  glycan array binding signal (z-score): -0.783
[10]
  glycan array binding signal (z-score): -0.391
[11]
  glycan array binding signal (z-score): 2.6
[12]
  glycan array binding signal (z-score): 2.35
[13]
  glycan array binding signal (z-score): -0.06
[14]
  glycan array binding signal (z-score): -0.549
[15]
  glycan array binding signal (z-score): -0.446
[16]
  glycan array binding signal (z-score): -0.398
[17]
  glycan array binding signal (z-score): -0.123
[18]
  glycan array binding signal (z-score): -0.291
[19]
  glycan array binding signal (z-score): 0.158
[20]
  glycan array binding signal (z-score): -0.249
[21]
  glycan array binding signal (z-score): 1.57
[22]
  glycan array binding signal (z-score): -0.046
Gal3S(b1-3)GalNAc
  glycan array binding signal (z-score): -0.326
Gal3S(b1-4)Glc
  glycan array binding signal (z-score): 1.38
Gal6S(b1-3)GlcNAc
  glycan array binding signal (z-score): 0.63
Gal6S(b1-3)GlcNAc6S
  glycan array binding signal (z-score): 1.44
